Measured values as given in paper PMC4336329 (PLoS ONE, 2015).
Among all 310,000 compounds or so, about 14,000 (4.5%) showed an effect of 50% or more. Effects have a minus sign here. This excerpt belongs to a sample that is enriched for strong results.

biological target: human ether-à-go-go-related gene (hERG) potassium channel (human, UniProt Q12809); experiment: primary screen, population patch clamp on CHO cells stably expressing hERG; higher = less effect of the substance
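Further: peak tail current of the secondary pulse compared with the same well before compound.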

human ether-à-go-go-related gene (hERG) potassium channel, sequence (Q12809 whole entry, looked up): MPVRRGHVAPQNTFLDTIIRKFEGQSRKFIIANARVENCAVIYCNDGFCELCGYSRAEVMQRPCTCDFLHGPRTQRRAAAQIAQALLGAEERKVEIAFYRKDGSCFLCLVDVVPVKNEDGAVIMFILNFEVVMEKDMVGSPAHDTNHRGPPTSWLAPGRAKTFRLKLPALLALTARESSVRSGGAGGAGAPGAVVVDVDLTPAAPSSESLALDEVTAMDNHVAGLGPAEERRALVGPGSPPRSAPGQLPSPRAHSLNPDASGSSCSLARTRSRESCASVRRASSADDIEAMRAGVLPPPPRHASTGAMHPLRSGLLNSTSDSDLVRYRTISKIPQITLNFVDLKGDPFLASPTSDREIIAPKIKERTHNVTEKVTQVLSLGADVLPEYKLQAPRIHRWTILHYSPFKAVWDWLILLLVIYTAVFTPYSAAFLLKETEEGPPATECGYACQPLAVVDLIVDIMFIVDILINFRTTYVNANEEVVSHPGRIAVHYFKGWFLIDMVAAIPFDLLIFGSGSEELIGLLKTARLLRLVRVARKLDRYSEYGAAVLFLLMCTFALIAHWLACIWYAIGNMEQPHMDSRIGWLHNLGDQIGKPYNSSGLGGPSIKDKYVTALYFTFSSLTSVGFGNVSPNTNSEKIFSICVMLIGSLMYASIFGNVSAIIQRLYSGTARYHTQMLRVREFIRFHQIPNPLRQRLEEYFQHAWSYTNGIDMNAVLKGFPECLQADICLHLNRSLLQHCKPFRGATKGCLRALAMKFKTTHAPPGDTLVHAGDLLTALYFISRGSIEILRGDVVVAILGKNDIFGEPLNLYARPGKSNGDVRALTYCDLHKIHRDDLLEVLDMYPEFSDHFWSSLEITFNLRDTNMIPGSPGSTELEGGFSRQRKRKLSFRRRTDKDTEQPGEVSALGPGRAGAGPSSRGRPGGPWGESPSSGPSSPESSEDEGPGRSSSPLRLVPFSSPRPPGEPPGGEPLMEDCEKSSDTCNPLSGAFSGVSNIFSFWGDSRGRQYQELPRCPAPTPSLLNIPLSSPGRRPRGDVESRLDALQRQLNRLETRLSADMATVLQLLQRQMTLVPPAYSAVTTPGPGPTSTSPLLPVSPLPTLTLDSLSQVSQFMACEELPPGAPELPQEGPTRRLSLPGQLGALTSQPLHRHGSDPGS

Row | Compound | hERG current change (%, negative = inhibition) at 10uM [%]
1 | Cc1ncc(CN2CCC(CO)(CCc3ccccc3)CC2)s1 | -60.4
2 | O=C(CN1CCC(n2nnc3cc(F)ccc32)CC1)Nc1ccc2c(c1)CCC2 | -21.3
3 | Cc1cc(N2CCN(c3ccc(F)cc3)CC2)nc2cc(O)ccc12 | -75.9
4 | COc1cc(CNCC2CCCO2)ccc1OCC(N)=O.Cl (stereo not drawn) | 16.3
5 | COC(=O)c1cc2c(ccn2-c2ccc(F)cc2)n1CC(=O)OC(C)C | 27.3
6 | Cc1ccccc1N1CCN(C2CCCN(C(=O)c3cn4c(C)cccc4n3)C2)CC1 (stereo not drawn) | -58.1
7 | C=CCn1c(=O)c(C=Nc2c(OC)cccc2[N+](=O)[O-])c(O)n(CCCC)c1=O | -23.8
8 | COc1cc(CC(C#N)(CO)c2nc3ccccc3[nH]2)ccc1OC(F)F (stereo not drawn) | -18.9
9 | CCn1c(SCC(=O)Nc2ccccc2)nc2nc3c(cc2c1=O)COC(C)(C)C3 | -61.8
10 | O=S(=O)(/C=C/c1cccc(Br)c1)N1CCOCC1 | -6.85
11 | Cc1cc(Nc2ccc(Br)cc2)nc(-c2ccccc2O)n1 | 19.9
12 | CCc1ccc(NC(=O)CSc2nnc(C3CC3)n2CC2CCCO2)cc1 (stereo not drawn) | -22.4
13 | N=c1c(C(=O)NCC2CCCO2)cc2c(=O)n3ccccc3nc2n1Cc1ccccc1 (stereo not drawn) | -75.3
14 | C=CCn1c(NCc2ccc(OC)cc2O)nc2ccccc21 | -23.1
15 | COCCNCCCCOc1ccccc1-c1ccccc1.O=C(O)C(=O)O | -27.5
16 | O=C(Cc1ccsc1)N1CCc2c([nH]c3ccccc23)C1c1ccccn1 (stereo not drawn) | 4.87
17 | CC1(CCC(=O)N2CCCC(N3CCN(c4cccc(C(F)(F)F)c4)CC3)C2)CC1 (stereo not drawn) | -61.5
18 | CN(c1cccc(Cl)c1)S(=O)(=O)c1cccc(C(=O)NN2CCOCC2)c1 | -14.1
19 | O=C1NC(=Nc2ccccc2)c2ccc([N+](=O)[O-])cc21 | 3.21
20 | Cc1ccc(NC(=S)NC2CC3CCCC(C2)N3Cc2ccco2)cc1 (stereo not drawn) | -52.8
21 | O=c1c2cc([N+](=O)[O-])ccc2nc(CN2CCN(c3ccccn3)CC2)n1-c1ccccc1F | -28.3

Row | Compound | hERG current change (%, negative = inhibition) at 10uM [%]
22 | S=c1[nH]nc(-c2ccco2)n1/N=C/c1c(Cl)cccc1Cl | -10.9
23 | CCOc1ccccc1OCC(=O)NCCc1ccc(S(N)(=O)=O)cc1 | 10.9
24 | Cc1cccc(NC(=O)c2cc([N+](=O)[O-])ccc2NCC2CCCO2)n1 (stereo not drawn) | -80.9
25 | CCOc1ccccc1N1CCN(Cc2c(C)n(C)n(-c3ccccc3)c2=O)CC1 | -20.5
26 | CCN(CC(=O)Nc1ccccc1OC)CC(=O)Nc1ccccc1C(F)(F)F | -5.29
27 | CCCCn1nnc(NC(=S)NC(=O)c2cccs2)n1 | 9.16
28 | CSc1ccc(CN2CCN(Cc3ccc([N+](=O)[O-])cc3)CC2)cc1.O=C(O)C(=O)O | -78.1
29 | OCCOc1ccc(CN2CCN(CCCc3ccccc3)C(CCO)C2)cc1 (stereo not drawn) | -63.3
30 | COc1ccc(C2c3c(oc4ccc(Cl)cc4c3=O)C(=O)N2CCN2CCOCC2)cc1 (stereo not drawn) | -81.2
31 | COc1ccc2[nH]cc(C(O)CN3CCN(c4ccccc4F)CC3)c2c1 (stereo not drawn) | -22
32 | CN(C)C(CNC(=O)c1ccc(NS(=O)(=O)c2cccc([N+](=O)[O-])c2)cc1)c1ccco1 (stereo not drawn) | 12.4
33 | CC1CCCCC1NC(=O)COn1nnc2ccc(Cl)cc21 (stereo not drawn) | -14.3
34 | Cc1ccc(OCCn2ccnc2)c([N+](=O)[O-])c1 | -4.29
35 | COCCCn1c(C(=O)NC2CCCCC2C)cc2c(=O)n3cccc(C)c3nc21 (stereo not drawn) | -12
36 | C/C(=N\O)C(C)(C)Nc1ccccc1F | 4.26
37 | O=C(CN1CCC(c2nc3ccccc3[nH]2)CC1)Nc1ccc2c(c1)OCO2 | -53.1
38 | O=C(OC(C(=O)NCC1CCCO1)c1ccccn1)c1cccs1 (stereo not drawn) | 1.83
39 | COCCCn1c(SCC(=O)Nc2ccc(C(C)=O)cc2)nc2ccccc2c1=O | -51.5
40 | COCCCN1CC(=O)N2C(c3ccccc3)c3[nH]c4ccccc4c3C[C@H]2C1=O (stereo partly drawn) | -11.3
41 | CCOC(=O)N1CCC(N2Cc3cccc(C(=O)N4CC(C)CC(C)C4)c3C2=O)CC1 (stereo not drawn) | 6.31
42 | Cc1cccc(Cn2c(=O)c3c(nc4n3CCCN4Cc3ccccc3)n(C)c2=O)c1 | -38.8

Row | Compound | hERG current change (%, negative = inhibition) at 10uM [%]
43 | COc1ccc(CCN2C(=O)CC(N3CCN(S(=O)(=O)c4ccccc4)CC3)C2=O)cc1OC (stereo not drawn) | -5.73
44 | O=C(CNCCc1ccc(F)cc1)Nc1cc(F)ccc1F.O=C(O)C(=O)O | -19.9
45 | Oc1ccc(N2CCN(CC(O)c3ccccc3)CC2)cc1 (stereo not drawn) | 10.4
46 | COc1cccc(C(=O)NCc2ccc3c(c2)cc(C)n3C)c1 | 17
47 | CNC(=S)N/N=C/c1ccccc1OCC(=O)O | 18.4
48 | Cc1cc(NC(=O)COC(=O)C(C)Oc2ccc(Cl)cc2Cl)no1 (stereo not drawn) | 12.2
49 | CCOc1ccc(C(CCc2ccccc2)NC(=O)c2ccccc2)cc1OCC (stereo not drawn) | -19.1
50 | CC(C)c1ccc(S(=O)(=O)N2CCN(CC(=O)Nc3ccc(Cl)cc3F)CC2)cc1 | -15.9
51 | CC1(C)Cc2c(sc(NC(=O)c3ccc(S(=O)(=O)N4CCCCCC4)cc3)c2C#N)C(C)(C)N1 | -65.8
52 | CC1Cc2cc(S(=O)(=O)NCCc3ccccc3)ccc2N1C(=O)C1CC1 (stereo not drawn) | 13.7
53 | COc1ccc(N2CCN(c3nc4ccccc4nc3NS(=O)(=O)c3ccccc3)CC2)cc1 | 1.21
54 | CC(=O)c1cccc(NC(=O)C(C)N(C)CC(=O)Nc2ccc(Cl)cc2)c1 (stereo not drawn) | -5.14
55 | COc1ccc(C2=NN(C(=O)CSc3nc(=O)n4cc(C)ccc4n3)C(c3ccc(C)cc3)C2)cc1 (stereo not drawn) | -16.2
56 | COC(=O)c1ccc(N)cc1O | 22
57 | Cc1ccc(S(=O)(=O)CC(=O)N2CCCCCC2)cc1 | 13.6
58 | CCOC(=O)c1sc2ncnc(N3CCN(CC)CC3)c2c1C | -63.9
59 | Nc1nonc1C(=O)OCC(=O)c1ccc(Cl)cc1 | 4.6
60 | O=C1NC(=S)NC(=O)C12C(c1ccc(F)cc1)NC(=S)NC2c1ccc(F)cc1 (stereo not drawn) | -4.14
61 | CC1CCN(CCOc2ccc(C(=O)c3ccccc3)cc2)CC1.O=C(O)C(=O)O | -47.5
62 | CNC(=S)N1CCN(c2nc(-c3ccc(Cl)cc3)cs2)CC1 | 14.7
63 | COc1ccc(NC(=O)CNS(=O)(=O)c2ccccc2)cc1Cl | 4.28

Row | Compound | hERG current change (%, negative = inhibition) at 10uM [%]
64 | CC(C)N1CCC(N2CCN(C/C=C/c3ccc(F)cc3)CC2CCO)CC1 (stereo not drawn) | -6.87
65 | CNC(=O)C(=O)NCCN1CCN(S(=O)(=O)c2ccc3ccccc3c2)CC1 | 29.3
66 | Cc1ccn2c(NCc3ccc4c(c3)OCO4)c(-c3ccc(O)cc3)nc2c1 | -11.6
67 | COc1ccc(N(CC(=O)N2CCN(Cc3ccccc3)CC2)S(C)(=O)=O)cc1 | -3
68 | C=CCN(CC=C)C(=O)c1ccc(OC2CCN(Cc3ccccn3)CC2)cc1 | -9.67
69 | COc1ccc(CCn2c(=S)[nH]c3cc(C(=O)NCc4ccco4)ccc3c2=O)cc1OC | -1.08
70 | CCOC(=O)C1C(=O)C=C(c2ccc(C)cc2)CC1c1ccccc1 (stereo not drawn) | 28.2
71 | CCN(CC)C(=S)Nc1ccc2nc3n(c(=O)c2c1)CCCCC3 | -21.8
72 | O=C(c1ccccc1)N1CCN=C1SCc1ccc([N+](=O)[O-])cc1 | -56.4
73 | COc1ccc(S(=O)(=O)Nc2ccc3c(c2)OCO3)cc1OC | 21.7
74 | CCN(CC)CCNC(=O)c1ccc(NC(=O)C2CCN(c3ncnc4sc(C)c(C)c34)CC2)cc1 | -29.8
75 | NC(=O)CSc1nnc(-c2ccc(S(=O)(=O)N3CCCCC3)cc2)n1-c1ccccc1 | -14.2
76 | O=C(COC(=O)c1cccc(OC(F)F)c1)NC(=O)NC1CCCCC1 | 11.1
77 | Cc1ccc(NC(=O)CSc2ccc(-c3ccco3)nn2)cc1 | -7.67
78 | O=C(CSc1ncnc2scc(-c3ccccc3)c12)Nc1ccc(C(=O)O)cc1 | 8.17
79 | CCOC(=O)N1CCC(N2Cc3cccc(C(=O)N4CCN(C5CCCCC5)CC4)c3C2=O)CC1 | -62.4
80 | O=C(c1ccccc1)N1CCN(c2ccc([N+](=O)[O-])c(N3CCOCC3)c2)CC1 | -7.22
81 | CC(C)C(NC(=O)COc1ccc2ccccc2c1)C(=O)N/N=C/C=C/c1ccccc1 (stereo not drawn) | 14.8
82 | COc1ccc(NC(=O)CCN2CC(C)OC(C)C2)c(OC)c1.Cl (stereo not drawn) | 13.2
83 | CSc1ccc(NC(=O)NCc2ccccc2)cc1 | 19
84 | NNC(=O)CSCc1ccc(Cl)cc1Cl | -2
